Molecules are shown by their SMILES. Screen size: about 360,000 compounds; about 11,000 (3.1%) were called active. Roughly 2% stayed inconclusive and do not appear here. Rule as the data show it: active = fluorescence intensity above about 16000; inconclusive = no clear call, values can overlap the other calls; inactive = below that. Shown is part of a subset that was picked to be rich in actives.

This test is described as follows: counter-screen for toxin protease inhibitors: compound fluorescence, primary screen, artefact control for toxin protease inhibitor project, biochemical, multiplex microsphere, HTS (AID 624483). Particulars: compound autofluorescence counterscreen, microsphere flow cytometry; stronger effect = higher value.
With `CC(C)(C)SCCSC1=CC(=O)CC(c2ccccc2)C1` (centres undefined), the fluorescence intensity is 3630 (inactive).
Consider `O=C(Nc1nnc(Cc2ccccc2)s1)c1cnccn1`, for which the fluorescence intensity was 3990 (inactive).
With `Cc1ccc(C(C)C)c(OCc2nnc(SCC(=O)Nc3nccs3)n2C)c1` the figure was 17800 (active); with `COc1ccccc1CCNC(=O)c1c(C)nn(CC(C)C)c1Cl`, 4680 (inactive).
`COc1ccc(S(=O)(=O)Nc2c(C)n(C)n(-c3ccccc3)c2=O)cc1`: the fluorescence intensity is 16100 (active).
With `CCCCCn1nnnc1-c1nc2cc3ccccc3cc2[nH]c1=O` the figure was 5190 (inactive).
With `Cc1c(C(C)CCCO)oc(=O)c2c1Oc1c(C)c(C(C)C[C@@H](C)O)oc(=O)c1C2` (some centres undefined) the figure was 3640 (inactive).
With `COc1cccc(NC(=O)C2(C)CCN2C(=O)CCC2CCCC2)c1` (centres undefined) the figure was 2920 (inactive); with `COc1cc(NS(=O)(=O)c2ccccc2)ccc1-n1nc(C)cc1C`, 17700 (active).
`CC(=O)N(CC(O)CO)c1c(I)c(C(=O)NCC(O)CO)c(I)c(C(=O)NCC(O)CO)c1I` (centres undefined): the fluorescence intensity is 5720 (inactive).
As to `Nc1ncnc2c1ncn2[C@@H]1O[C@H](CNC(=O)[C@H](N)Cc2cccnc2)[C@@H](O)[C@H]1O`, the fluorescence intensity is 6300 (inactive).
Consider `CN(C(=O)COC(=O)CCCc1c[nH]c2ccccc12)c1c(N)n(Cc2ccccc2)c(=O)[nH]c1=O`, for which the fluorescence intensity was 3770 (inactive).
As to `COc1ccccc1C(=O)NC(=S)Nc1ccccc1N1CCCCC1`, the fluorescence intensity was 5870 (inactive).
Consider `CC(=O)Nc1cccc(-c2cc(NC(C)=O)c3ncc(-c4ccccc4)n3c2)c1`, for which the fluorescence intensity is 3750 (inactive).
The figure for `COc1ccc(C(=O)NCCc2ccc(S(N)(=O)=O)cc2)cc1OC` is 17500 (active); for `CCOC(=O)C1=C(CC)OC(N)=C(C#N)C1c1ccc(F)cc1F` (centres undefined) it is 2060 (inactive).
The figure for `CC(=O)N(O)CCCCCNC(=O)CCC(=O)N(O)CCCCCNC(=O)CCC(=O)N(O)CCCCCNC(=O)CCC(=O)O` is 3470 (inactive); for `CC(C)c1ccc(NC(=O)COC(=O)c2ccc(CN3CCCC3=O)cc2)cc1` it is 3760 (inactive).
The figure for `O=c1c2ccccc2nnn1CSc1nnnn1-c1ccccc1` is 16800 (active).
With `CC1(C)Oc2ccc3ccc(=O)oc3c2/C(=C/NCCO)C1=O`, the fluorescence intensity was 2160 (inactive).
With `CCOc1ccc(C)cc1S(=O)(=O)NC1CCCCCC1` the figure was 5960 (inactive); with `CC(OC(=O)CN1C(=O)c2ccccc2C1=O)C(=O)c1ccccc1` (centres undefined), 8630 (inactive).
With `Cc1ccc(-n2nc3cc(Cl)c(NC(=O)c4ccco4)cc3n2)cc1` the figure was 20600 (active); with `Nc1nc(SC23CC4CC(CC(C4)C2)C3)ns1`, 3930 (inactive); with `Cc1cccc(CN2CCN(C3CN(Cc4ccccc4)S(=O)(=O)C3)CC2)c1` (centres undefined), 5880 (inactive).
The figure for `CC(=O)c1ccc(Nc2nc(C(N)c3ccccc3)cs2)cc1` (centres undefined) is 3990 (inactive); for `O=C(/C=C\NCC(=O)c1ccccc1)c1ccccc1` it is 21800 (active).
On to `Cc1cn([C@H]2C[C@H](O)[C@@H](/C=C/C(=O)NCCCc3ccccc3)O2)c(=O)[nH]c1=O`, for which the fluorescence intensity is 4330 (inactive).
Take `CCOc1ccc(NC(=O)CN(C)C(=O)Cc2sc(C)nc2-c2ccc(F)cc2)cc1OCC`: the fluorescence intensity is 8360 (inactive).
With `CC(C)(C)OC(=O)N(Cc1ccccc1)Cc1ccc(OCc2cccc(NC(=O)c3ccccc3)c2)cc1`, the fluorescence intensity was 3640 (inactive).
With `CCC1(C)Cc2c(sc3nnn(CC(=O)Nc4ccc(Cl)cc4)c(=O)c23)CO1` (centres undefined) the figure was 22700 (active); with `Cc1cc2ccccn2c1C(=O)c1cccc(F)c1`, 3460 (inactive); with `O=C(COC(=O)c1ccc[nH]c1=O)Nc1ccc2c(c1)OC(F)(F)O2`, 5560 (inactive).
The figure for `O=S1(=O)CC(N2CCN(CCO)CC2)CN1Cc1cn(Cc2ccc(Cl)cc2)nn1` (centres undefined) is 5500 (inactive); for `COC(=O)c1ccc2nc(C3CCCCC3)c(Cc3cccc(F)c3)n2c1` it is 4850 (inactive); for `CCCCCCCCN1C(=O)[C@H](CC(=O)NCC23CC4CC(CC(C4)C2)C3)C[C@@]2(C(=O)OC)CCCCC=C12` it is 5660 (inactive).
With `CCOC(=O)N1CCC(NC(=O)CCc2ccccc2)CC1` the figure was 3630 (inactive).
In the case of `C=C1C(=O)[C@]23C[C@H]1CCC2[C@@]1(C)C(C[C@@H]3O)[C@](C)(C(=O)O)CC[C@@H]1O` (some centres undefined), the fluorescence intensity is 4260 (inactive).
With `O=C1Cc2ccccc2Sc2ccc(Cl)cc21` the figure was 6230 (inactive).
With `COc1ccc(CCn2c(O)c(C=NCCCn3ccnc3)c(=O)[nH]c2=O)cc1OC` the figure was 22700 (active); with `O=C(Nc1nnc(Cc2ccc(Cl)cc2)s1)c1ccncc1`, 5560 (inactive).
With `NC(=O)c1sc2nc3c(c(-c4ccccc4)c2c1N)CCC3` the figure was 24800 (active).
Regarding `CCN(C(=O)COc1cccnc1[N+](=O)[O-])C1CCS(=O)(=O)C1` (centres undefined), the fluorescence intensity was 2480 (inactive).
As to `O=C1CCC(=O)N1CCC(=O)N(C(=O)NC1CCCCC1)C1CCCCC1`, the fluorescence intensity is 3950 (inactive).
With `O=S(=O)(NCc1cccnc1)c1ccc(Cl)nc1` the figure was 2520 (inactive); with `CCc1nc2ccc(C(=O)Nc3ccc(OC)c(OC)c3)cn2c1N(C)C(=O)c1cccc(OC)c1`, 3840 (inactive); with `COc1ccc(N(CC(=O)N2CCCCCC2)S(=O)(=O)c2ccccc2)cc1`, 5240 (inactive).
As for `CCCN(CCC)C(=S)Nc1cc(C(=O)OC)ccc1C(=O)OC`, the fluorescence intensity is 2240 (inactive).
With `O=C(NNc1cc(Cl)ccc1Cl)c1cccnc1Cl` the figure was 4240 (inactive); with `Cc1ccc2[nH]c3c(=O)n(CC(=O)NCCc4ccc(Cl)cc4)ncc3c2c1`, 5710 (inactive).
The figure for `C=CCn1c2c(c3ccccc31)CCC2` is 6080 (inactive).
Turning to `CCc1nc2nc(C)c(NS(=O)(=O)c3ccc4c(c3)CCCC4)c(=O)n2[nH]1`, the fluorescence intensity was 4030 (inactive).
On to `CCOC(=O)c1ccc2c(c1)nc(SCC(=O)NC(C)C)n2CC`, for which the fluorescence intensity is 19400 (active).
Consider `COc1ccc(-c2csc(C(O)c3cccc(Cl)c3)n2)cn1` (centres undefined), for which the fluorescence intensity was 3880 (inactive).
With `COc1ccc(C(c2nnnn2C2CCCCC2)N2CCN(c3ccccc3F)CC2)cc1` (centres undefined) the figure was 2590 (inactive).
With `COc1ccc(-n2c(SCC(=O)NCc3cccs3)nnc2-c2ccoc2C)cc1` the figure was 3110 (inactive).
With `Cc1c(C(=O)NCc2ccc(C#N)cc2)sc(=O)n1Cc1ccc(C(=O)N(C)C)cc1` the figure was 4330 (inactive); with `O=C(Nc1ccccc1-c1ccccc1)c1cccs1`, 4880 (inactive); with `CN1CCCN(S(=O)(=O)c2ccc3c(c2)OCCO3)CC1`, 22400 (active).

The values are drawn from PubChem BioAssay AID624483 (NMMLSC, 2012).
